This is a sample that favours compounds with a hit; in the whole collection about 13% have one here.
AID923: qHTS Assay for Allosteric/Competitive Inhibitors of Caspase-1: Spectroscopic Profiling in AFC Spectral Region; compound fluorescence, AFC spectral region (405/520 nm); Potency, µM (doses to about 57.5 µM), for inactives: top-dose fluorescence increase, actives largely listed as activators; hit rate 1.1% among 75,000; also: potency is read from the fitted curve at half-maximal effect; 0% is about no effect
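Baseline compound fluorescence (AFC region, 405 nm ex/520 nm em) taken from the intercept of kinetic reads with 50 nM caspase-1 and 5 uM Ac-WEHD-AFC; normalized to an on-plate AFC standard curve; compounds titrated up to 57 uM.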
HSD17B inhib: HSD17B dehydrogenase inhibition. hit rate 7.6% among 75,000. Potency, µM (titrated, usually from 57.1 µM), without a hit: top-dose activity change, negative = inhibition, most hits filed as inhibitors. Q99714. recombinant HSD17B10, NADH fluorescence kinetic;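 also: the protocol describes HADH2 (HSD17B10) and not the HSD17B4 of the title; potency is read from the fitted curve at half-maximal effect; % is scaled to controls: 0 for no effect and ±100 for the full control effect; nearly all actives have a fitted effect of over 70% in size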
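Enzyme plus compound, 15 min room temperature; substrate mix added (NAD+ 1 mM, beta-hydroxybutyryl-CoA 90 uM final); plates read kinetically for NADH fluorescence. HADH2 was His-tagged, E. coli-derived, 20 nM.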
HADH2 inh: HADH2 (human) dehydrogenase inhibition. Q99714. recombinant HADH2, NADH fluorescence, beta-hydroxybutyryl-CoA. Potency, µM (titrated, usually from 57.1 µM), for the others: at the highest dose activity change, negative = inhibition, usual class: inhibitors. hit rate 3.4% among 73,000; also: potency is read from the fitted curve at half-maximal effect; % is scaled to controls: 0 for no effect and ±100 for the full control effect; nearly all actives have a fitted effect of over 60% in size
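Buffer 100 mM Tris-HCl pH 9.0/0.01% Tween-20; HADH2 20 nM; NAD+ 1 mM; beta-hydroxybutyryl-CoA 90 uM (all final). 15 min cpd preincubation, RT.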
GBA mod: modulators of human glucocerebrosidase; P04062; purified enzyme, resorufin glucoside fluorescence (screen aimed at inhibitors), 20 min; Potency, µM; hit rate 1.1% among 48,000; AID 360; in the data active = potency below about 15 µM; inconclusive = mostly about 16 µM to 33 µM;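 also: potency is read from the fitted curve at half-maximal effect; the screen sought inhibitors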
Target sequence (P04062 whole entry, looked up): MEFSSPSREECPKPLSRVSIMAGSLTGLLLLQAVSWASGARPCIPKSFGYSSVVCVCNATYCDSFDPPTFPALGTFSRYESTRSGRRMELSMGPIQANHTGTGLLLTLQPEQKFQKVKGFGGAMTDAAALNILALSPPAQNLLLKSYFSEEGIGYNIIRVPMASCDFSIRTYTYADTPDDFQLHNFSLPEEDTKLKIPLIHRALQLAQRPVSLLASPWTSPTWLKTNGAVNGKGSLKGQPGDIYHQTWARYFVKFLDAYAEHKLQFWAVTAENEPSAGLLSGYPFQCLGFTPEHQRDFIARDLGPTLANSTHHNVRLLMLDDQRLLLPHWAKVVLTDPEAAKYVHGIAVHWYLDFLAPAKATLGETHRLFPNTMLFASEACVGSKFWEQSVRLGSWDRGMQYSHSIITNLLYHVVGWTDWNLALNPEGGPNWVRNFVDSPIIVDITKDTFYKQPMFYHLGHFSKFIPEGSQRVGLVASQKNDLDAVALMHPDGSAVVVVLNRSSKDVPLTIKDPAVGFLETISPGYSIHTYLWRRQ
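Compounds titrated against 0.2 nM normal enzyme, 30 uM resorufin beta-D-glucopyranoside substrate, citrate/phosphate buffer with taurocholate and tween-20, pH 5.9. Reaction ran 20 min at room temperature; fluorescence (Ex 548/Em 600) gave AC50.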
4MU fluor: compounds fluorescent in 4-MU spectral region; max dye-equivalent concentration, M; compound autofluorescence, 340/450 nm, 4-MU equivalents; stronger effect = higher value; hit rate 11% among 59,000; AID 589; in the data active = max dye-equivalent concentration above about 10 nM; inconclusive = mostly about 1.1 nM to 9.6 nM
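Compounds in 100 mM Tris, pH 8.0, incubated 15 min at room temperature, then fluorescence read at 340 nm excitation/450 nm emission. Signal converted to 4-MU dye-equivalent concentration using an on-plate six-point 4-MU standard curve.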
A350 fluor: compound fluoresces in the Alexa 350 spectral region | Compound autofluorescence, 340/450 nm, Alexa 350 dye-equivalents; stronger effect = higher value | max dye-equivalent concentration, M | hit rate 11% among 59,000; in the data active = max dye-equivalent concentration above about 10 nM; inconclusive = mostly about 1.1 nM to 9.6 nM
Active calls of the source: *; i = inactive; ? = inconclusive; / = not tested or not shown; ! = not active in a repeat; [ ] = dose if it differs, or a comment. Unless noted, calls follow the shape of the dose curve; as a rule, active = well fitted curve in the direction sought with a large enough effect; inconclusive = small, poorly fitted or top-dose-only effect, or another doubt; inactive = no such curve, though single readings can be large; an effect the other way counts as inactive or inconclusive.

SMILES	AID923	HSD17B inhib	HADH2 inh	GBA mod	4MU fluor	A350 fluor
CN1CCN(S(=O)(=O)c2ccc(N3CCN(S(=O)(=O)/C=C/c4ccccc4)CC3)nc2)CC1	-1%	6%	9%	13*	i	i
COc1cccc(-c2noc(-c3cccs3)n2)c1	0%	?	-3%	/	?	?
CCOc1ccc2nc(-c3ccc(OC)c(OC)c3)cc(C(=O)O)c2c1	2%	?	-16%	>77	2.5e-08M*	2.3e-08M*
CC(=O)[C@H]1CC[C@H]2[C@@H]3CCC4=CC(=O)CC[C@]4(C)[C@H]3CC[C@]12C	4%	-7%	-14%	/	i	?
O=C(Nc1cccc(F)c1)N1CCCC2(CCN(C(=O)c3ccncc3)CC2)C1	-1%	-4%	10%	/	i	i
C[C@@]12CCC(=O)C=C1CC[C@H]1[C@H]3CC[C@](O)(C(=O)CO)[C@]3(C)CC[C@@H]12	/	/	?	/	i	i
CC(=O)COc1ccc2c3c(c(=O)oc2c1)CCCC3	3%	25µM*	269%	>77	3.1e-08M*	4.1e-08M*
Cc1cnc(CNc2ncnc3ccc(-c4ccc(N(C)C)cc4)cc23)cn1	0%	?	?	/	i	i
COC(=O)CSc1ccccc1C(=O)OC	0%	i	110%	>77	?	1.6e-08M*
COc1nc(-c2ccc(Cl)cc2)ccc1-c1noc(-c2ccncc2)n1	5%	-22%	-17%	>77	5.8e-08M*	6.9e-08M*
Cc1ccc(N2CC(C(=O)NC3=NCCS3)CC2=O)cc1C (stereo not given)	-1%	12%	3%	>77	i	i
O=C(O)Cn1c(=O)oc2cc(S(=O)(=O)NC3CCCCC3)ccc21	0%	6%	-3%	/	/	/
CC(=O)Nc1ccc(N/C=C/C(=O)c2ccco2)cc1	5%	-10%	-9%	>77	i	i
CCNc1ncc2nc(C)c(=O)n(Cc3ccc(F)cc3)c2n1	7%	7.9µM*	-7%	/	1.3e-08M*	1.6e-08M*
O=c1cnc2cnc(Oc3ccccc3)nc2n1C[C@H]1CCCO1	4%	1%	-6%	/	i	i
COc1nc(-c2ccccc2)ccc1-c1noc(COc2ccccc2)n1	8%	32µM*	-6%	>77	?	?
COc1ccc(-c2cc(C(=O)O)c3ccccc3n2)c(OC)c1	-1%	-4%	-3%	/	/	/
Nc1nc2c(nc(Br)n2C2OC(CO)C(O)C2O)c(=O)[nH]1 (stereo not given)	-1%	8%	/	/	/	/
CC(C)Cn1c(SC(C)C(=O)Nc2ccc3c(c2)OCCO3)nc2ccccc2c1=O (stereo not given)	0%	5%	-9%	/	i	i
O=C(Nc1nc(-c2ccco2)c(-c2ccco2)s1)C1CC(=O)N(c2ccc3c(c2)OCCO3)C1 (stereo not given)	5%	1.3µM*	4µM*	?	2.1e-08M*	2.5e-08M*
COc1ccc(OC)c(-c2cc(C(=O)N3CCN(c4ncccn4)CC3)c3ccccc3n2)c1	-1%	-11%	?	>77	?	?
c1ccc(Oc2nc(NCc3ccco3)nc(NCc3ccco3)n2)cc1	-1%	-1%	-12%	>77	i	i
CC(C)N=c1cc2n(-c3ccc(Cl)cc3)c3ccccc3nc-2cc1Nc1ccc(Cl)cc1	1%[25.7 µM]	-4%[25.6 µM]	3%[25.6 µM]	/	2.1e-07M*!	2.4e-07M*!
CCOc1ccc(-c2cc(C(=O)N3CCN(C)CC3)c3ccccc3n2)cc1	0%	13µM*	29%	>77	3.9e-07M*	5.1e-07M*
COc1ccc(CCNC(=O)CN(c2ccccc2OC)S(C)(=O)=O)cc1	5%	?	15%	>77	1.1e-07M*	9.9e-08M*
SMILES	AID923	HSD17B inhib	HADH2 inh	GBA mod	4MU fluor	A350 fluor
O=C(N=c1nc2ccccn2s1)c1ccccc1	-1%	0%	-8%	>77	1.2e-08M*	1.2e-08M*
Oc1ccccc1C1Nc2cccc3cccc(c23)N1	3%	?	32µM*	>77	?	?
COC(=O)NC/C=C\c1nc(CCCO)co1	-1%[11.5 µM]	1%[11.4 µM]	-5%[11.4 µM]	/	/	/
Nc1c(C(=O)c2ccc(Br)s2)oc2ccccc12	13%	0%	2%	/	/	/
COc1ccccc1-c1cc(C(F)(F)F)nc(NCc2ccco2)n1	-2%	25µM*	-16%	/	?	?
COc1ccc(CCNc2nc(-c3ccco3)cc(C(F)(F)F)n2)cc1OC	2%	0%	-16%	>77	i	i
CCOC(=O)c1[nH]c2ccc(OC)cc2c1NC(=O)c1nonc1C	3%	-28%	8%	/	i	?
OC[C@H]1O[C@@H]2O[C@H]3[C@H](O)[C@@H](O)[C@@H](O[C@H]4[C@H](O)[C@@H](O)[C@@H](O[C@H]5[C@H](O)[C@@H](O)[C@@H](O[C@H]6[C@H](O)[C@@H](O)[C@@H](O[C@H]7[C@H](O)[C@@H](O)[C@@H](O[C@H]8[C@H](O)[C@@H](O)[C@@H](O[C@H]1[C@H](O)[C@H]2O)O[C@@H]8CO)O[C@@H]7CO)O[C@@H]6CO)O[C@@H]5CO)O[C@@H]4CO)O[C@@H]3CO	3%	-18%	-11%	/	/	/
O=C(Nc1cccc(Cl)c1)N(CCCN1CCOCC1)Cc1ccccc1F	-1%	2%	?	11*	i	i
O=C(O)C1=CC(O)[C@@H](O)C(O)C1 (stereo not given in full)	1%	-5%	/	/	/	/
COc1cc2ccc([C@H](C)NCC#N)cc2cc1OC	-2%[11.5 µM]	-10%[11.4 µM]	6%[11.4 µM]	/	i	i
CC(C)n1nc(C(=O)Nc2nc3ccc(S(C)(=O)=O)cc3s2)c2ccccc2c1=O	-1%	2%	2%	>77	3.7e-08M*	4.5e-08M*
CC(=O)C(C)Oc1ccc2c3c(c(=O)oc2c1)CCCCC3 (stereo not given)	-6%	25µM*	20µM*	>77	5.1e-08M*	4.6e-08M*
Brc1ccc(C2Nc3cccc4cccc(c34)N2)o1	1%	32µM*	?	/	/	/
COc1ccc(C2CC(=O)C3=C(C2)Nc2ncnn2C3c2ccccc2C)cc1 (stereo not given)	0%	-13%	?	>77	5.4e-08M*	6.8e-08M*
CC(C)CCC[C@@H](C)[C@@H]1CC[C@@H]2[C@H]3CC[C@H]4C[C@@H](N)CC[C@@]4(C)[C@@H]3CC[C@]21C	0%[11.5 µM]	1%[11.4 µM]	7%[11.4 µM]	/	i	i
COc1ccccc1-c1cc(N(C)Cc2ccco2)ncn1	1%	32µM*	-12%	/	?	?
O=C(CCNC(=O)c1ccc(Br)o1)NCc1ccccn1	3%	0%	2%	>77	1.8e-08M*	2.5e-08M*
c1cn2cc(CN3CCOCC3)nc2s1	-2%	1%	1%	>77	i	i
